Assay [1] concerns the target Lysosomal acid glucosylceramidase (Homo sapiens) (UniProt P04062). As to the kind of experiment: Glucocerebrosidase-p2 (AID 348; in the data active means potency below about 10 µM; further: potency means the concentration at half of the fitted maximal effect). As to conditions: purified GBA, blue fluorogenic substrate, 40 min. A digest of the protocol:
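Normal human glucocerebrosidase (0.2 nM) with blue fluorogenic substrate (80 uM final) in citrate/phosphate pH 5.9 with 10mM sodium taurocholate, 0.01% tween-20; 40 min RT, NaOH/glycine stop; fluorescence Ex 365/Em 440; AC50 from a titration from 0.6 nM upwards.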

Assay [2] in a line: AP1 Signaling Pathway (AID 357; active means well fitted curve in either direction with a large enough effect, not every such curve was filed as active;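 further: ME-180 reporter cells stimulated with EGF at its EC50 level; on the % scale 0 is the no-effect control and ±100 the full control effect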). As to conditions: ME-180 AP-1-bla reporter, EGF-induced, beta-lactamase ratio, 5 h; at 7.69 µM (top of the series) unless noted. Summed up: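 Beta-lactamase reporter under AP-1 response element, ME-180 background. Stimulus: EC50 EGF. Compound exposure 5 h, 37 °C. Detection: CCF4, 2.5 h RT, 460/530 nm. Values: AC50 from titration.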
The target in assay [3] is Cytochrome P450 1A2 (Homo sapiens) (UniProt P05177). As to the kind of experiment: p450-cyp1a2 (AID 410; calls by dose curve; further: potency means the concentration at half of the fitted maximal effect;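 on activity change, negative = inhibition: -100% = full effect of reference inhibitor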). Summed up:
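Read-out is luminescence from luciferin produced by CYP1A2 demethylation of Luciferin-ME (100uM, at Km). Detection reagent stopped the 60 min NADPH-dependent reaction; signals were normalized to 57 uM furafylline.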

A short description of assay [4]: NFAT Signaling Pathway (AID 444; active means well fitted curve in either direction with a large enough effect, not every such curve was filed as active;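 further: carbachol stimulus at about its EC50 of 1 µM final; on the % scale 0 is the no-effect control and ±100 the full control effect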). As to conditions: Jurkat NFAT-bla M1, carbachol, beta-lactamase ratio, 5 h; at 7.69 µM (top of the series) unless noted. A digest of the protocol:
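Read-out: CCF4 FRET ratio (460 nm/530 nm) after 1 h RT dye loading, used for %activity and AC50 from titration series. Cells: Jurkat NFAT-β-lactamase/M1 line, treated with compound plus 1 uM carbachol for 5 h, 37 °C.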

A short description of assay [5]: Stat Signaling Pathway (AID 446; active means well fitted curve in either direction with a large enough effect, not every such curve was filed as active;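 further: ME-180 cervical cancer cells given 40 pM IL-6 alongside compound; SIE-controlled beta-lactamase reporter measured as 460/530 nm FRET emission ratio; on the % scale 0 is the no-effect control and ±100 the full control effect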). The note with it: ME-180 (cervical carcinoma) SIE beta-lactamase reporter, IL-6 stimulated, 5 h; at 7.69 µM (top of the series) unless noted. Summed up:
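Overnight-plated ME-180 cells bearing a STAT Inducible Element beta-lactamase reporter; 5 h co-exposure to compound and 40 pM IL-6; values normalized to 300 pM IL-6 and 125 nM JAK inhibitor controls.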

Assay [6] addresses Glucocorticoid receptor (Homo sapiens) (UniProt P04150). As to the kind of experiment: GR-GFP Redistribution (AID 450;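 active means compounds whose dose series gives a full or clear partial fitted curve of increased nuclear translocation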; further: potency means the concentration at half of the fitted maximal effect). The note with it: U2OS GR-GFP nuclear translocation, laser cytometry, 2 h.
The target is the same in assay [7]. As to the kind of experiment: GR-EFC Redistribution (AID 451; calls by dose curve; further: potency means the concentration at half of the fitted maximal effect). As to conditions: CHO-K1 GR-EFC translocation, beta-gal luminescence, 2 h. Summed up:
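Translocation of GR-ED fusion to nuclear EA restores b-gal, read by luminescence after 1 h room-temperature detection. Engineered CHO-K1 biosensor cells, 1,000/well, exposed 2 h at 37 C to titrations up to 46 uM final.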

In assay [8] the target is Mitogen-activated protein kinase 10 (Mus musculus) (UniProt Q61831). As to the kind of experiment: JNK3 AlphaScreen Assay (AID 530; active means well fitted curve in either direction with a large enough effect, not every such curve was filed as active;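 further: kinase came from lysate of stimulated human HepG2 cells; signal reports phosphorylation of biotinylated GST-cJun 1-79 at Ser73 with 10 µM ATP; on the % scale 0 is the no-effect control and ±100 the full control effect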). Summed up:
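Kinase buffer: 20 mM Tris-HCl pH 7.6, 10 mM MgCl2, 1 mM DTT, 0.1 mM Na3VO4, 0.01% Tween-20; ATP 10 uM. Substrate biotin-GST-cJun(1-79), enzyme from activated HepG2 lysates. Detection by Ser73 phospho-antibody AlphaScreen.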
(Alpha assays give light when donor and acceptor beads are brought close together.)

For assay [9], the target named is 3',5'-cyclic-AMP phosphodiesterase 4B (Homo sapiens) (UniProt Q07343). As to the kind of experiment: qHTS Assay for Inhibitors of PDE-IV (AID 607; active means well fitted activation curve with a large enough effect in the main read-out, with a control signal flat, not every such curve was filed as active; further: % of control where 0% means no effect). Summed up:
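Live HEK293 cells with a modified cyclic nucleotide-gated (CNG) channel report intracellular cAMP via membrane-potential dye fluorescence (ex 535/em 590 nm). Endogenous PDE-IV was targeted. Compounds were tested at up to 22.9 uM final; RO 20-1724 100 uM served as control.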
(In general: qHTS replaces the single test concentration by a dilution series.)

For assay [10], the target named is Cytochrome P450 3A4 (Homo sapiens) (UniProt P08684). As to the kind of experiment: qHTS Assay for Inhibitors and Substrates of Cytochrome P450 3A4 (AID 884). Further: potency means the concentration at half of the fitted maximal effect; nearly all actives have a fitted effect of over 50% in size. Summed up:
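Luminescent readout of luciferin produced by CYP3A4 (20 nM) dealkylation of Luciferin-PPXE, 25 uM (its KM). NADPH-driven reaction ran 60 min at RT after 10 min compound preincubation; data scaled to 57 uM ketoconazole as 100% inhibition.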

For assay [11] the target is unchanged. As to the kind of experiment: qHTS Assay for Activators of Cytochrome P450 3A4 (AID 885). Further: nearly all actives have a fitted effect of over 65% in size. A digest of the protocol: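 Using 20nM recombinant human CYP3A4 in potassium phosphate (200mM), substrate Luciferin-PPXE at 25uM, luminescent luciferin detection followed a 60-min RT NADPH reaction; data scaled to 57 uM ketoconazole.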
For assay [12], the target named is Ubiquitin carboxyl-terminal hydrolase 1 (Homo sapiens) (UniProt O94782). As to the kind of experiment: Inhibitors of USP1/UAF1: Pilot qHTS (AID 504865).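 Further: rhodamine fluorescence freed from ubiquitin-rhodamine substrate followed over time; top concentration of the series differs between compounds; on the % scale 0 is the no-effect control and ±100 the full control effect; nearly all actives have a fitted effect of over 35% in size.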 A digest of the protocol:
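Kinetic fluorescence assay: 1nM USP1/UAF1, 15 min compound preincubation, then 150nM Ub-Rho; 480/540 nm.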

A short description of assay [13]: Primary qHTS for small molecule stabilizers of the endoplasmic reticulum resident proteome: Secreted ER Calcium Modulated Protein (SERCaMP) assay (AID 1508630). Further: on the % scale 0 is the no-effect control and ±100 the full control effect. Summed up: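 The SH-SY5Y reporter protocol was run at 3 concentrations up to 38.3 uM (primary) or 11 concentrations (follow-up): 16 h compound, 100 nM thapsigargin for 4 h, then extracellular luciferase luminescence.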

Assay [14] is described as follows: Confirmation and Secondary Assay for Modulators of Hemoglobin Beta Chain Splicing at IVS2 654 locus (AID 910).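 Further: HeLa cells stably carrying EGFP split by mutant beta-globin IVS2-654 intron; per-well total GFP intensity by laser scanning cytometry after 2-day treatment; % of control where 0% means no effect.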 Summed up: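 Readout: per-well total peak green fluorescence (488 nm ex, 500–520 nm em) from objects 5–250 µm, reflecting correct splicing of an EGFP-654 reporter. Compounds were applied for 2 days at 37 °C to overnight-plated HeLa EGFP-654 cells; controls were DMSO and 500 nM IVS2-654 PNA.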

Assay [15] is described as follows: Confirmation and Secondary Assay for Modulators of Hemoglobin Beta Chain Splicing at IVS2 705 locus (AID 930).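 Further: HeLa cells stably expressing the EGFP-705 splicing reporter; GFP fluorescence per well restored by corrected splicing of the IVS2-705 intron in EGFP; % of control where 0% means no effect.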 Summed up:
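Fluorescence gain (488 nm laser, 500-520 nm PMT) reflects restored correct splicing of a mutant IVS2-705 intron inside EGFP in stably transfected HeLa cells after 2-day compound treatment.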

The target in assay [16] is Cytochrome P450 2C19 (Homo sapiens) (UniProt P33261). As to the kind of experiment: qHTS Assay for Inhibitors and Substrates of Cytochrome P450 2C19 (AID 899). Further: potency means the concentration at half of the fitted maximal effect; nearly all actives have a fitted effect of over 60% in size. Summed up: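 Reactions contain 5nM enzyme, 10uM Luciferin-H EGE (KM) and 50mM KPO4; compound preincubates 10 min at 37C, NADPH regeneration starts turnover for 60 min. Luminescence after detection reagent gives activity.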
Cytochrome P450 2C19 (Homo sapiens), sequence (P33261 whole entry, looked up): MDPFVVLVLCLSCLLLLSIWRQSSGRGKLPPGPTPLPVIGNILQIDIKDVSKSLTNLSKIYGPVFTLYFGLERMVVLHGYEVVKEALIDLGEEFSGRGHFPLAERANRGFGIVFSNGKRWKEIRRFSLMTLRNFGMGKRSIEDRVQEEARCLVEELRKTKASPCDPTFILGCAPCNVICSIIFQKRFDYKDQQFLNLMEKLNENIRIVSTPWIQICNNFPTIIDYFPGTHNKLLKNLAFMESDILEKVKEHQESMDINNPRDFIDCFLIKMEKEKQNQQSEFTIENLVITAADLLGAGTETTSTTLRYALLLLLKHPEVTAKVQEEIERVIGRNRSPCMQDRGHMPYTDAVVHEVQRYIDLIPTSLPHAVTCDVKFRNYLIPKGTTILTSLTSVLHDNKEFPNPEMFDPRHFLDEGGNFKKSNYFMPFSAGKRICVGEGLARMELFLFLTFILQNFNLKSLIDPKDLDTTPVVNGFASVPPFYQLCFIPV

Unmarked numbers belong to inactive results. Results filed as inconclusive are left out. Activity calls are given as the source filed them. Unless noted, the call rests on the fitted dose curve; in most records, active means well fitted curve in the direction sought with a large enough effect; inconclusive means small, poorly fitted or top-dose-only effect, or another doubt; inactive means no such curve, though single readings can be large; an effect the other way counts as inactive or inconclusive.

Cytochrome P450 3A4 (Homo sapiens), sequence (P08684 whole entry, looked up): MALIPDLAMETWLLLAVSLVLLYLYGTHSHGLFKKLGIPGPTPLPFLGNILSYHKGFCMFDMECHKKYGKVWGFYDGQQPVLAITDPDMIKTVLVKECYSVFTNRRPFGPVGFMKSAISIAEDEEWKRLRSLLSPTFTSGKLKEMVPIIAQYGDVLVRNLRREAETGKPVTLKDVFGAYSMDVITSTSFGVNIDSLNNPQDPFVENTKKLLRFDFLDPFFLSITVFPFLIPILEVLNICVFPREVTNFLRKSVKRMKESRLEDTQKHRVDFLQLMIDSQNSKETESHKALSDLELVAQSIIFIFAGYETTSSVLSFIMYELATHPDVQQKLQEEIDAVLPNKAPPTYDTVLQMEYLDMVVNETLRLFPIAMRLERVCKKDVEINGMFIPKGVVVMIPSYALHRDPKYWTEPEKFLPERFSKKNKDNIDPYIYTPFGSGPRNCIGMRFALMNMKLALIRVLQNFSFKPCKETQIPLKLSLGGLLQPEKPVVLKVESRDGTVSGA
Glucocorticoid receptor (Homo sapiens), sequence (P04150 whole entry, looked up): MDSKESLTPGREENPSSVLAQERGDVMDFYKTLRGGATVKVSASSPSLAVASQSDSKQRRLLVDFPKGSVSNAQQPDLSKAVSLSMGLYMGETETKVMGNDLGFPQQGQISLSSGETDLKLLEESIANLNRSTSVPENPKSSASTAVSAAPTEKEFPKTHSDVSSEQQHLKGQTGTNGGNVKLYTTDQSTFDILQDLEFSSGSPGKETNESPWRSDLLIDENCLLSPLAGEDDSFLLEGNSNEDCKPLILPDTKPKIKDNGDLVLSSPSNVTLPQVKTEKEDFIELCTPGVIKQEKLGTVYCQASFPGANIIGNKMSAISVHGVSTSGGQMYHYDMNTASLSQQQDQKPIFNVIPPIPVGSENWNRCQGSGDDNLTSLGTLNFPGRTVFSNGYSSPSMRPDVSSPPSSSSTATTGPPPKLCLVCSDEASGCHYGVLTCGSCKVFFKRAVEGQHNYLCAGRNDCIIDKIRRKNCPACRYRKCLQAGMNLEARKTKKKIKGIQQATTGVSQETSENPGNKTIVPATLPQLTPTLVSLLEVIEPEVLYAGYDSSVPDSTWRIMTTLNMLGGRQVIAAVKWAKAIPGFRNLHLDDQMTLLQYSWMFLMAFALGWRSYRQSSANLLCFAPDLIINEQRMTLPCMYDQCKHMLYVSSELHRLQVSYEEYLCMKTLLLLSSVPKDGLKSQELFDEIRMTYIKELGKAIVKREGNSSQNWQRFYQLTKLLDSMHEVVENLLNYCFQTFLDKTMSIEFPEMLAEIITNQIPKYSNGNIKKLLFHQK
Lysosomal acid glucosylceramidase (Homo sapiens), sequence (P04062 whole entry, looked up): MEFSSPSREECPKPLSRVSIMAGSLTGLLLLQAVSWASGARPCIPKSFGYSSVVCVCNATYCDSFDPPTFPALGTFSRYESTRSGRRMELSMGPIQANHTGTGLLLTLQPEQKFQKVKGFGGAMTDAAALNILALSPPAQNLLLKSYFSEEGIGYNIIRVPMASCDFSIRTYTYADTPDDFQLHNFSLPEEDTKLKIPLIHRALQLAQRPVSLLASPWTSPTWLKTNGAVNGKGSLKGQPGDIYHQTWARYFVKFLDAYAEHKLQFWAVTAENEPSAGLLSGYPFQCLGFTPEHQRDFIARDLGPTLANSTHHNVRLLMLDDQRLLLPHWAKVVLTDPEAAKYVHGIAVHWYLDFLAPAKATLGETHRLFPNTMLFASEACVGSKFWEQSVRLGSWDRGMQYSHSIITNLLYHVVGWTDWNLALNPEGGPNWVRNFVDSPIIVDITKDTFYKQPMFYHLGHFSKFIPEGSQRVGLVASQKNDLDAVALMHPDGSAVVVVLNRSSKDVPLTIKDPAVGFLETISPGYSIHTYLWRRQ
Cytochrome P450 1A2 (Homo sapiens), sequence (P05177 whole entry, looked up): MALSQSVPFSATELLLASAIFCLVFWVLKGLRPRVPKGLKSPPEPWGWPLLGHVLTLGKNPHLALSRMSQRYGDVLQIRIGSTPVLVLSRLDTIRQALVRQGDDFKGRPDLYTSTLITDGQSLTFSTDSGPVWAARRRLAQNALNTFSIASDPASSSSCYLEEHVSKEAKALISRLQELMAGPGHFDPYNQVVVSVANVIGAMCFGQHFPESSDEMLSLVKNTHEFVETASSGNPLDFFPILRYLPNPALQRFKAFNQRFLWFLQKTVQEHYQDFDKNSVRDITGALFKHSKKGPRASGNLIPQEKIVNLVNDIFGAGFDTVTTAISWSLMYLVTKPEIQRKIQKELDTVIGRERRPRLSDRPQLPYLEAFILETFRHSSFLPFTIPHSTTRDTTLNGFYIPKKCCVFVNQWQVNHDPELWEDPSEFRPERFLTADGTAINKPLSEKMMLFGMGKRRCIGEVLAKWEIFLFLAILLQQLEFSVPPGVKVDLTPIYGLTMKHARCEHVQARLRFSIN
Ubiquitin carboxyl-terminal hydrolase 1 (Homo sapiens), sequence (O94782 whole entry, looked up): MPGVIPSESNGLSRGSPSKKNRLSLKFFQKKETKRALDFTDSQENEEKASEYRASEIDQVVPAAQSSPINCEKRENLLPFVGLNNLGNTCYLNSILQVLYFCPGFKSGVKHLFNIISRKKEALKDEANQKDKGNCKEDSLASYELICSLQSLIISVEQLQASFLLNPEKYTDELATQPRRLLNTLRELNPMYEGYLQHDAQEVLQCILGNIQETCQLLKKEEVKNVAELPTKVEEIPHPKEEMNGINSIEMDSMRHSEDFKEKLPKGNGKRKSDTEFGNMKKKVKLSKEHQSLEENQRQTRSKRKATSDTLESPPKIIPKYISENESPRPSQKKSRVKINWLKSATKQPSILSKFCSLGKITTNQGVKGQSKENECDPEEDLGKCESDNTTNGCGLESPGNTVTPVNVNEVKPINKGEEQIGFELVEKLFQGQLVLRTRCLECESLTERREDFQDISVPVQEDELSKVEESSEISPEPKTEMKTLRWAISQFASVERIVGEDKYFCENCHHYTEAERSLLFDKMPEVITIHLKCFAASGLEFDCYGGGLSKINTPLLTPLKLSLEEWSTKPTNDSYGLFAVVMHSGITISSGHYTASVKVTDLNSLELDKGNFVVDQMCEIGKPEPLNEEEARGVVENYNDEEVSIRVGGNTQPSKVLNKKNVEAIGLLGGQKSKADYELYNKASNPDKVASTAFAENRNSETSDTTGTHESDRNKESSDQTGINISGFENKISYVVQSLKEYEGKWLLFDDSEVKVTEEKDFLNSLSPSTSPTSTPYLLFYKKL
3',5'-cyclic-AMP phosphodiesterase 4B (Homo sapiens), sequence (Q07343 whole entry, looked up): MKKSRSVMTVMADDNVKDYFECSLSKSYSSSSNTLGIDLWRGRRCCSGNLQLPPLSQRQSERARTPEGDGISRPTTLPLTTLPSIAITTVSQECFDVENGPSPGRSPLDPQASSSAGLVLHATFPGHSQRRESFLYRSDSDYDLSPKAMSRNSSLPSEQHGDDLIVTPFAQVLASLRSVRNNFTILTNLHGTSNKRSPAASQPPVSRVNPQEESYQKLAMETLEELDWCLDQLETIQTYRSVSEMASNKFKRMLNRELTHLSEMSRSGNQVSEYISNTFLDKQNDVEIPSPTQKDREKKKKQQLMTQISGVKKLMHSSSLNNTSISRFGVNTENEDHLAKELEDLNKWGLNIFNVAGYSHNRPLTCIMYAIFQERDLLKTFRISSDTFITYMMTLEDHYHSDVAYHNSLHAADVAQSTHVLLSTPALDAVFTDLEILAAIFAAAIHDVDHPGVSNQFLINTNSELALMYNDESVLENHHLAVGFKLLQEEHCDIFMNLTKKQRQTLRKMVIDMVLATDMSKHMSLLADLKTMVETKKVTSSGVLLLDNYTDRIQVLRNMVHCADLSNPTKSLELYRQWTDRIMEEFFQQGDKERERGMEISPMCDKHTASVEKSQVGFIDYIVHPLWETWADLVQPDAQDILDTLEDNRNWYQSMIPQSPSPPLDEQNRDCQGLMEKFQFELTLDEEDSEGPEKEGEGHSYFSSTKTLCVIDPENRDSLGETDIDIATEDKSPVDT

In the case of `CC(=O)NCCNc1nc(-c2ccc3c(c2)OCO3)nc2ccccc12`, the Potency in assay [1] is > 11.4 µM; in assay [3], 2.51 µM (active); in assay [6], > 46 µM; in assay [7] it was > 46 µM; in assay [10], 3.98 µM (active). In addition, the results for the activity change, negative = inhibition in [2] and in assay [4] were -7.08% and 5.61%, respectively. Further, in [5], the activity, negative = inhibition was 4.37%. In addition, the Potency result in assay [8], in [9], in assay [11] and in [12] was “inactive” throughout. The outcome in assay [13] was inactive.
`FC(F)(F)c1ccccc1-c1cncnc1NCCc1cnc[nH]1`: the Potency in [1] was > 11.4 µM; in assay [3], 6.31 µM (active); in assay [6] it was > 46 µM; in assay [7], > 46 µM. Besides, the activity change, negative = inhibition in assay [2] was -1.69%; in assay [4] it was -20%. The activity, negative = inhibition in [5] is -1.23%. The Potency entry in assay [8], in [9], in assay [14] and in assay [12] was “inactive” throughout. Moreover, the call in assay [15] and in assay [13] was inactive.
As to `c1ccc(Nc2ncncc2-c2ccc3c(c2)OCO3)cc1`, the Potency in assay [1] was > 11.4 µM; in assay [3], 0.316 µM (active); in [6], > 46 µM; in [7], > 46 µM; in [10], 0.794 µM (active); in assay [16], 0.251 µM (active). In addition, the results for the activity change, negative = inhibition in assay [2] and in [4] were -19.3% and 9.45%, respectively. In assay [5], the activity, negative = inhibition was -14.2%. Moreover, the Potency entry in [8], in assay [11] and in [12] was “inactive” throughout. Further, the outcome in assay [13] was inactive.
Take `COCCNc1ccnc(-c2c(C)noc2C)n1`: the Potency in assay [1] is > 11.4 µM; in [3], 2.51 µM (active); in [6], > 46 µM; in assay [7] it was > 46 µM. Besides, the activity change, negative = inhibition was 3.45% in assay [2] and 9% in [4]. In addition, in assay [5], the activity, negative = inhibition was 5.3%. The Potency entry in [8], in [9], in assay [11], in assay [14] and in assay [12] was “inactive” in each case. Moreover, the compound was classed as inactive in assay [15] and in assay [13].
Regarding `CN(C)C(=O)c1ccc(-c2nccc(NCc3cccnc3)n2)cc1`, the Potency in assay [1] was > 11.4 µM; in assay [3], 15.8 µM (active); in [6], > 46 µM; in assay [7] it was > 46 µM. For the same compound, the activity change, negative = inhibition is -3.36% in assay [2] and 3.73% in assay [4]. Moreover, in [5], the activity, negative = inhibition was 2.62%. Besides, the Potency entry in [8], in assay [9], in assay [11], in assay [14] and in [12] was “inactive” in each case. Also, the outcome in assay [15] and in assay [13] was inactive.
In the case of `Cc1noc(C)c1-c1cncnc1NC1CC1`, the Potency was > 11.4 µM in [1], > 46 µM in assay [6], > 46 µM in assay [7] and 7.94 µM (active) in [10]. The activity change, negative = inhibition in assay [2] was 12.1%; in assay [4], 0.874%. Further, the Potency result in [3], in [8], in assay [9], in assay [11], in assay [14] and in assay [12] was “inactive” each time. The activity, negative = inhibition in assay [5] is -18.4%. In addition, the compound was called inactive in [15] and in assay [13].
